High-throughput results (PubChem)
Compounds with a hit are over-represented: about 4.1% of the library has one in this group of screens.
hgDAF12 agonist – activates the H. glycines DAF-12 receptor ligand-binding domain; HEK293 GAL4-hgDAF12 UAS-luciferase reporter, agonist luminescence; normalized to butyrate control; AID 687014; 370,000 tested, 1.8% active; activation, % at 6.8 µM;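 active = activation above a cutoff set at the mean of all screened compounds plus 3 SD, cut at about 10% in these data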
ssDAF12 agonist – activators of S. stercoralis DAF-12 nuclear receptor; 370,000 tested, 1% active; HEK293 ssDAF-12/GRIP1 lit1-tk-luc reporter, luminescence; % of 3 µM dafachronic acid response; AID 652126; activation, % at 6.8 µM;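 active = activation above the mean over all tested compounds plus 3 SD, cut at about 0.9% in these data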
hcDAF-12 act – H. contortus DAF-12 activation, primary screen; HEK293 hcDAF-12 lit1-tk-luc reporter, luminescence; 0% DMSO, 100% Δ7-dafachronic acid; activation, % at 6.8 µM; 370,000 tested, 1.4% active; AID 652067;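 active = activation above the mean of all tested compounds plus 3 SD, cut at about 5.5% in these data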
DAX1 inh-1 – blocks DAX1 repression of SF-1 activated StAR promoter. HEK293T StAR-luciferase reporter, SF-1/DAX-1 repression relief. inhibition, % at 6.8 µM. 370,000 tested, 1.1% active. AID 652010;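 active = inhibition above the mean over all tested compounds plus 3 SD, cut at about 3.6% in these data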;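 note: higher inhibition means more luminescence from relief of DAX-1 repression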
DAX1 inh-2 – inhibitors of human orphan nuclear receptor DAX1 (NR0B1); AID 504766; 340,000 tested, 0.99% active; HEK293 Gal4-DAX1 luciferase reporter, luminescence; inhibition, % at 6.75 µM;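 active = inhibition above the mean over all tested compounds plus 3 SD, cut at about 4.2% in these data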;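 note: inhibition shows as a rise in luminescence from relieved DAX1 repression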
Target sequence (P51843 207-470 limits assumed): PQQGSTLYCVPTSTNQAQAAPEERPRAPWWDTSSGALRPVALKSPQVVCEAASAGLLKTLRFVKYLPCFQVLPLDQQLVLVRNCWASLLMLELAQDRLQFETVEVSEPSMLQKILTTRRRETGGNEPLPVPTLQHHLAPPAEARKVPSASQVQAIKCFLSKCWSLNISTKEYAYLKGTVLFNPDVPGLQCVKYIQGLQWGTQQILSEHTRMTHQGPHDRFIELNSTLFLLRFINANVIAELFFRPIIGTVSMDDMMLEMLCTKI
Large screens that a line does not name were inactive.

CCCC1CCC2(CCCN2CCOC(=S)NCc2cccc(C)c2)CC1 (stereo unspecified)	none (no result: DAX1 inh-1, DAX1 inh-2)
Cc1ccc(/C=C2\CCC(C3CCCC3)C2=O)cc1 (stereo unspecified)	ssDAF12 agonist 0.9, DAX1 inh-2 4.5
O=C(O)c1nccnc1C(=O)NCCc1c[nH]c2ccccc12	hcDAF-12 act 5.6
NC(Cc1ccc2nsnc2c1)C(=O)O (stereo unspecified)	ssDAF12 agonist 2.9
CCOC(=O)Nc1nc2ccccc2s1	hgDAF12 agonist 11
CN(C)c1ccc(C(=O)NN2C(=O)c3ccccc3C2=O)cc1	hgDAF12 agonist 11
CC1CCC/C(=N/Nc2nc3ccccc3s2)C1 (stereo unspecified)	hcDAF-12 act 6.4, DAX1 inh-2 5.3
Cn1c(=O)cc(NCc2ccccc2)[nH]c1=O	none
Cc1ccc(O)c(C2=Nc3ccccc3N=C(c3ccc([N+](=O)[O-])cc3)C2)c1	ssDAF12 agonist 1.0
CCOc1ccc(OCC(=O)Nc2nccs2)cc1	none (no result: hgDAF12 agonist, ssDAF12 agonist, hcDAF-12 act, DAX1 inh-1)
C=CCN1[C@H](CO)[C@H](c2ccc(Br)cc2)[C@@H]1C#N	none (no result: DAX1 inh-2)
COC(=O)c1sc2ncccc2c1OCc1cccc(Cl)c1	DAX1 inh-2 4.2
CC(Cc1c[nH]c2ccccc12)C(=O)O (stereo unspecified)	none
O=C(CCNC(=O)c1ccccc1Cl)Nc1nc2ccccc2s1	hcDAF-12 act 6.4
CN(CC(=O)Nc1ccccc1)CC(=O)Nc1ccc(F)cc1	none
Cc1ccc(Cn2cc(CN(C(C)(C)C)S(=O)(=O)c3ccccc3Br)nn2)cc1	none (no result: DAX1 inh-2)
O=C(/C=C/c1ccc(Cl)cc1)NC1CC2CCC1C2 (stereo unspecified)	hgDAF12 agonist 11
COC(=O)c1ccccc1NC(=O)C12CCC(C)(C(=O)O1)C2(C)C (stereo unspecified)	ssDAF12 agonist 1.9
Cc1ccnc2nc(C(=O)Nc3nc(-c4ccccn4)cs3)nn12	DAX1 inh-2 8.3
O=C(c1ccccc1I)N1CCC(Oc2cccnc2)CC1	none (no result: DAX1 inh-2)
CC1(C)CC(=O)C=C(Nc2ccccc2NC(=O)c2cccc(F)c2F)C1	none (no result: DAX1 inh-2)
Cc1[nH]n(-c2ccccc2)c(=O)c1C=NCC1CCCO1 (stereo unspecified)	ssDAF12 agonist 1.0
COC(=O)[C@]12C[C@H](CC(=O)N3CCCC3)C(=O)N(Cc3ccco3)C1=C[C@H](C(C)(C)C)O[C@@H]2C	none (no result: DAX1 inh-2)
Cc1cc(NC(=O)C(C)Sc2nc(-c3cccs3)nc3ccccc23)no1 (stereo unspecified)	DAX1 inh-2 4.5
Cc1cccc(C)c1NC(=O)C1CCCN1S(=O)(=O)c1cccc2cccnc12 (stereo unspecified)	none (no result: DAX1 inh-2)
CCOc1c(Br)cc(/C=C2/SC(=O)N(CC(=O)N3CCCC3)C2=O)cc1OC	none
Cc1ccc(NC(=O)N2CCCCCC2)cc1	DAX1 inh-1 3.9
O=C(NCCc1ccccc1)c1ccccc1NC(=O)C1CCCO1 (stereo unspecified)	hgDAF12 agonist 10.8, hcDAF-12 act 5.6, DAX1 inh-1 4.3
COC(=O)C1CN(Cc2cn(Cc3ccccc3)nn2)CCS(=O)(=O)N1Cc1ccc(Cl)cc1 (stereo unspecified)	none (no result: DAX1 inh-2)
O=C(C[n+]1cccc2ccccc21)c1ccc(Br)cc1	ssDAF12 agonist 2.2
O=C(Nc1ccc(F)cc1)c1cccc2c1C(=O)N(CC1CCCO1)C2 (stereo unspecified)	DAX1 inh-2 4.2
C/C(=N\NC(=O)c1ccco1)c1cc2ccccc2o1	none
COc1ccc2cc(C3(C)NC(=O)N(CC(=O)N4CCCCC4)C3=O)ccc2c1 (stereo unspecified)	DAX1 inh-1 4.1
CNC(=O)c1cc(NC(=O)N(CCC#N)CCN(C(=O)NC(Cc2ccccc2)C(=O)NC(CC(C)C)C(=O)NC)c2ccccc2)ccc1OC (stereo unspecified)	none
COc1ccc(C(C(=O)Nc2ccc(F)cc2)N2CCN(CC(=O)N3CCCC3)CC2)cc1 (stereo unspecified)	DAX1 inh-1 4.2 (no result: DAX1 inh-2)
COc1ccc(NC(=O)O/N=C/c2ccc(Br)cc2)cc1	none
Cc1ccc(Nc2nc(N)nc(CSc3nccn3C)n2)cc1	hgDAF12 agonist 11.1, ssDAF12 agonist 0.9
C=CCN1C(=O)[C@@H](CC(=O)NCc2ccc(OC)c(OC)c2)[C@]2(C(=O)OC)CCCCC=C12	none (no result: DAX1 inh-2)
Cc1ccc(OCC(=O)c2c[nH]c3ccccc23)c([N+](=O)[O-])n1	hcDAF-12 act 6.3
c1ccc(Cn2c(SC3CCCCC3)nnc2-c2cccnc2)cc1	none (no result: DAX1 inh-2)
